This is part of a sample that, as a whole, favours compounds with a hit. Of some 83,000 tested, about 20% had one in any assay.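 The test compound was applied at a single concentration to cells in 96-well plates for 48 hours, and percent growth was recorded.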 A number with no mark means an inactive call. Calls of active or inactive are those of the source. Rule for the calls: active = growth percent below 10; inactive = the rest.
Experiments:
Assay in all cases: NCI-60 one-dose screen, 48 h (100 = growth as untreated, 0 = no growth, -100 = all killed)
Settings in all cases: 10 µM unless noted
NCI-H23 lung = test system: NCI-H23 lung
NCI-H226 lung = test system: NCI-H226 lung
NCI-H322M lung = test system: NCI-H322M lung
HOP-62 NSCLC = test system: HOP-62 NSCLC
NCI-H460 lung = test system: NCI-H460 lung
HOP-92 NSCLC = test system: HOP-92 NSCLC
NCI-H522 lung = test system: NCI-H522 lung
A549/ATCC NSCLC = test system: A549/ATCC NSCLC
786-0 renal = test system: 786-0 renal
COLO 205 colon = test system: COLO 205 colon
DU-145 prostate = test system: DU-145 prostate
K-562 leukemia = test system: K-562 leukemia
MALME-3M melanoma = test system: MALME-3M melanoma
MDA-MB-231 breast = test system: MDA-MB-231 breast
RXF 393 renal = test system: RXF 393 renal
SF-268 CNS = test system: SF-268 CNS
SF-295 CNS = test system: SF-295 CNS
SF-539 CNS = test system: SF-539 CNS
UACC-257 melanoma = test system: UACC-257 melanoma
M14 melanoma = test system: M14 melanoma

Row | Compound | growth (NCI-H23 lung) | growth (NCI-H226 lung) | growth (NCI-H322M lung) | growth (HOP-62 NSCLC) | growth (NCI-H460 lung) | growth (HOP-92 NSCLC) | growth (NCI-H522 lung) | growth (A549/ATCC NSCLC) | growth (786-0 renal) | growth (COLO 205 colon) | growth (DU-145 prostate) | growth (K-562 leukemia) | growth (MALME-3M melanoma) | growth (MDA-MB-231 breast) | growth (RXF 393 renal) | growth (SF-268 CNS) | growth (SF-295 CNS) | growth (SF-539 CNS) | growth (UACC-257 melanoma) | growth (M14 melanoma)
1 | CC1=C(C(=O)OCc2ccccc2)C(c2ccc(N(C)C)cc2)n2c(nc3ccccc32)N1 (stereo not given) | 90.8% | 70.1% | 101% | 83.6% | 99.8% | 73.5% | 8.11% (active) | 94.9% | 90.6% | 110% | 99.6% | 58% | 75.9% | 91.6% | 74.6% | 81.7% | 57.3% | 86.4% | 85.7% | 80.4%
2 | O=C1CC(c2ccc(I)cc2)OC2C=Cc3ccccc3C12 (stereo not given) | 98.2% | 90.7% | 103% | 98.7% | 108% | 101% | 86.9% | 102% | 99.2% | 118% | 106% | 102% | 94.3% | 97.6% | 107% | 114% | 99.9% | 106% | 113% | 108%
3 | C[C@@H]1CN(c2ccc3ncc(C#Cc4cncc(C(=O)Nc5ccc(CN6CCN(C)CC6)c(C(F)(F)F)c5)c4)n3n2)C[C@@H](C)O1 | -87.5% (active) | -86.3% (active) | -78.9% (active) | -59.8% (active) | -80% (active) | -87.7% (active) | -73.3% (active) | -59% (active) | -95.9% (active) | -77.7% (active) | -85.7% (active) | -28.1% (active) | -97.5% (active) | -93.1% (active) | -96.1% (active) | -56.2% (active) | -100% (active) | -100% (active) | -86.6% (active) | -94% (active)
4 | COc1sc(/C=N/NC(=O)c2[nH]c3ccc(Br)cc3c2-c2ccccc2)cc1Br | -14.1% (active) | 14.7% | 31.4% | 12.2% | -7.71% (active) | 63.7% | -35.8% (active) | 6.26% (active) | -1.7% (active) | 0.155% (active) | -8.01% (active) | 7.79% (active) | 48% | -13.3% (active) | -0.818% (active) | 3.22% (active) | -15% (active) | -64.1% (active) | 52.7% | 10.7%
5 | Cc1nn(-c2ccccc2)c2nc(C)n(C(=O)N/N=C/c3ccccc3)c(=O)c12 | 99.7% | 87.5% | 103% | 102% | 106% | 99.4% | 97.9% | 101% | 97.1% | 118% | 114% | 95.6% | 91.5% | 91.8% | 111% | 104% | 94.9% | 93.8% | 106% | 98.5%
6 | CN(CCSSCCN1CCOCC1)C(=O)Oc1cc2c(c3ccccc13)[C@H](CCl)CN2C(=O)c1cc2cc(OCCCN3CCC3)ccc2[nH]1 | -67.5% (active) | -11.7% (active) | -3.1% (active) | -64.7% (active) | -23.3% (active) | -14.1% (active) | -66.4% (active) | -45.8% (active) | -35% (active) | -74% (active) | -70.8% (active) | -34.6% (active) | -79.5% (active) | -23.7% (active) | -77.4% (active) | 3.42% (active) | 1.02% (active) | -86.2% (active) | -17.1% (active) | -72.5% (active)
7 | CC1CCc2c(sc3nc(SCC(=O)c4cccc(Br)c4)n(-c4ccccc4)c(=O)c23)C1 (stereo not given) | 11.3% | 19.7% | 74.5% | 39.9% | 55% | 44% | 40.3% | 92.3% | 18.8% | 25.3% | 20.3% | 43.3% | 97.5% | 32.3% | 90.9% | 64.9% | 47.2% | 18.3% | 91.1% | 55.4%
8 | CN1C(=O)C(O)(CC(=O)c2cc3ccccc3oc2=O)c2ccccc21 (stereo not given) | 93.3% | 81% | 103% | 97% | 114% | 110% | 92.7% | 111% | 105% | 114% | 137% | 72.7% | 94.7% | 91.8% | 122% | 98.8% | 96.3% | 93.3% | 109% | 94.2%
